High-throughput results from PubChem.
S2 tox = viability counter-screen for ATXN expression inhibitors; S2 cells (HEK-293 line with an ATXN2-luciferase reporter) viability, CellTiter-Fluor protease fluorescence, 24 h; Potency, µM (top dose mostly 56.7 µM), usual class: cytotoxic; 0.49% of 400,000 active; also: nearly all actives have a fitted effect of over 40% in size
GLP-1R agonist = agonists of human GLP-1 receptor; HEK293 GLP-1R CRE-luciferase, luminescence, 4-6 h; cells express a hypersensitive GLP-1R form; 0.007% of 380,000 active; AID 624172; Potency, µM (titrated, usually from 45.6 µM), without a hit: at the highest dose activation, most hits filed as activators; also: % of control where 0% means no effect
Target sequence (P43220 whole entry, looked up): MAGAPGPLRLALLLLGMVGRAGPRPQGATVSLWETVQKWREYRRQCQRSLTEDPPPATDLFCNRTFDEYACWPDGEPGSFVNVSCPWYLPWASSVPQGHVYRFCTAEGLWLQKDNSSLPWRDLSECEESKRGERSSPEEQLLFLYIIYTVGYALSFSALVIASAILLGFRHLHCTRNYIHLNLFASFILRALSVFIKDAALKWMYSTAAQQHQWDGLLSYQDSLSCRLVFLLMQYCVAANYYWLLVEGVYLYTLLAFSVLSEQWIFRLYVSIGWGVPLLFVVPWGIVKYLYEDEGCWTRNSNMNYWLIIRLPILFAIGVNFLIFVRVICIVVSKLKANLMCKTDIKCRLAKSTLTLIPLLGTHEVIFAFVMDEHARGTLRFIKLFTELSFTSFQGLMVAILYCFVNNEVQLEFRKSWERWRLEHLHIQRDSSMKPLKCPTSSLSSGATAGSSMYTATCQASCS
HepG2 viability = counter-screen for TGF-b inhibitors: cytotoxicity in HepG2 cells; HepG2 CAGA-GFP viability, ATP luminescence, 18 h; Potency, µM (doses to about 46.1 µM), inactives show at the top dose activity change, negative = cytotoxicity, hits mostly cytotoxic; 0.76% of 410,000 active
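HepG2 CAGA-GFP cells (1000/well, DMEM with 1% FBS) received compound, then TGF-beta at 500 pg/mL final, and were incubated 18 hours at 37 degrees C. Viability was read by CellTiter-Glo luminescence. Media-only wells were set as complete cell-killing and DMSO as no toxicity.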
GLP-1R inv ag = acts as inverse agonist at human GLP-1 receptor; 1.6% of 410,000 active; AID 624417; HEK293 GLP-1R CRE-luciferase, luminescence, 24 h; GLP-1R form is constitutively active; Potency, µM (doses to about 38.3 µM), for inactives: top-dose activity change, negative = inhibition, most hits filed as inhibitors; P43220; also: % is scaled to controls: 0 for no effect and ±100 for the full control effect; nearly all actives have a fitted effect of over 55% in size
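GLP-1R inverse agonism mode: basal reporter luminescence in engineered HEK293 cells measured after one day of compound exposure at 37 deg C, with a 12 min room-temperature detection step.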
ATXN2 expr inh = ATXN2 expression inhibition; AID 1745845; Potency, µM (highest dose often 57 µM), without a hit: at the top dose activity change, negative = inhibition, actives largely listed as inhibitors; HEK-293 ATXN2-luciferase reporter, luminescence, 24 h; 0.72% of 360,000 active; also: % is scaled to controls: 0 for no effect and ±100 for the full control effect; nearly all actives have a fitted effect of over 55% in size
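qHTS (up to 57 uM final) was run with 24 h compound exposure of reporter cells at 37 °C. Each well was multiplexed: SteadyGlo luminescence measured ATXN2-luciferase expression after a fluorogenic Gly-Phe-AFC viability readout (25 uM final).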
TGFb SMAD3 inh = TGF-b pathway inhibition | HepG2 CAGA-GFP TGF-b/SMAD3 reporter, GFP fluorescence, 18 h; TGF-beta stimulated, 500 pg/mL final | 1.2% of 410,000 active | AID 588855 | Potency, µM (highest dose often 46.1 µM), without a hit: at the highest dose activity, negative = inhibition, actives largely listed as inhibitors; also: % is scaled to controls: 0 for no effect and ±100 for the full control effect; nearly all actives have a fitted effect of over 65% in size
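Cell-based qHTS in HEPG2 carrying a CAGA-GFP Smad reporter; compounds added before 500 pg/mL final TGF-beta, 18 h incubation at 37 degrees C, GFP fluorescence quantified per cell by imaging cytometry.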
* hit, by the source's call; i = inactive; ? = inconclusive; . = not tested or not shown; ! = not active in a repeat. Sampled rows, rich in hits. Any-hit rate of the full collection: about 3.7%. Calls follow the shape of the dose curve; as a rule, active = well fitted curve in the direction sought with a large enough effect; inconclusive = small, poorly fitted or top-dose-only effect, or another doubt; inactive = no such curve, though single readings can be large; an effect the other way counts as inactive or inconclusive. Potency is read from the fitted curve at half-maximal effect.

SMILES	S2 tox	GLP-1R agonist	HepG2 viability	GLP-1R inv ag	ATXN2 expr inh	TGFb SMAD3 inh
CCN1CCN(Cc2ccc(NC(=O)c3ccc(C)c(NC(=O)c4c[nH]c5cc(C(F)(F)F)ccc5c4=O)c3)cc2C(F)(F)F)CC1	7.08µM*	-0.4%	15.8µM*!	10µM*	3.98µM*!	11.2µM*
CCOc1ccc(S(=O)(=O)N2CCC(C(=O)N3CCN(c4ccccc4F)CC3)CC2)cc1C	i	1.7%	-24.3%	5.62µM*	-10.1%	?
Cc1ccc(N(C(=O)c2nsc(Cl)c2Cl)C(C(=O)NC2CCCC2)c2ccc(O)cc2)cc1C (stereo not given)	i	4.7%	2.8%	?	-37.1%	?
COC(=O)c1ccc(NC(=S)NC2CC3CCC2C3)cc1 (stereo not given)	i	-3.9%	-12.5%	10µM*	29.5%	?
COc1cc(-c2noc(C)c2C#CCCN2C(=O)c3ccccc3C2=O)cc(OC)c1OC	.	.	-0.7%	.	.	-3.9%
Clc1cccc(-c2nc3ccc(Cl)cn3c2Cc2ccsc2)c1	i	-2.9%	-40.7%	-23.7%	46.0%	15.8µM*
CN(C)CCNc1ncnc2c1cnn2-c1ccc(Cl)cc1	?	-14.3%	-37.9%	3.16µM*	?	?
CC(C)c1nc2cc(Cl)ccc2n(Cc2ccccc2)c1=O	i	27.8%	-13.9%	7.94µM*	0.5%	-1.4%
Cc1ccc(CN(C(=O)c2ccc(OCC(C)C)cc2)c2ccccn2)o1	?	.	-21.2%	?	17.0%	4.0%
Cc1ccc(Nc2ncnc3c2nc2n3CCCC2)c(Br)c1	.	.	-28.5%	-6.4%	.	-22.1%
NC(Cc1ccc(C(F)(F)F)cc1)c1csc(Nc2ccc(C(=O)c3ccccc3)cc2)n1 (stereo not given)	i	-5.7%	22.4µM*	?	31.6µM*	?
NC(=O)C1CC2(NC(=O)NC2=O)c2cc(F)ccc2O1 (stereo not given)	.	5.9%	.	.	.	.
COc1ccc(N2CCN(C(=O)c3cc(S(=O)(=O)N4CCCCCC4)cn3C)CC2)cc1	i	1.2%	-8.9%	6.3%	7.8%	?
Cc1ccc(-c2nnn(CC(=O)N(Cc3ccco3)C(C(=O)NC(C)(C)C)c3ccc(C)o3)n2)o1 (stereo not given)	i	0.4%	-25.9%	1.26µM*	-38.7%	?
CC(=O)c1sc(NC(=O)C=C(C)C)nc1C	i	0.6%	-25.4%	-6.4%	43.7%	-2.9%
COc1ccc(C)cc1NC(=O)CSc1nc2ccccc2nc1N1CCOCC1	i	.	-5.5%	?	30.9%	29.2%
CN1CCC(N(C)S(=O)(=O)c2ccc(NC(=O)COc3cccc(C(F)(F)F)c3)cc2)CC1	i	2.0%	-31.9%	11.2µM*	-7.3%	2.4%
COc1ccc(C(=O)Nc2ccc(N3CCN(C)CC3)cc2)cc1OC	i	13.1%	-1.8%	6.5%	22.1%	0.7%
CCCC(=O)NC(c1ccccc1)c1ccc2cccnc2c1O (stereo not given)	i	5.7%	-25.1%	?	14.1µM*	?
C=C1CCN([C@@H](CC(C)C)C(=O)NCc2ccc(Cl)c(Cl)c2)S(=O)(=O)c2ccccc21	?	-2.1%	-21.5%	11.2µM*	-22.4%	?
Cc1cc(C)c(NC(=O)c2ccc(CNS(=O)(=O)c3cc(C(F)(F)F)ccc3Cl)cc2)c(C)c1	i	-34.1%	-16.9%	6.31µM*	?	0.0%
Cc1ccc(OCC(=O)N/N=C/c2ccc([N+](=O)[O-])o2)cc1	?	-4.3%	10µM*	5.7%	?	10µM*
CCOCC(O)CNc1ccccc1 (stereo not given)	i	10.0%	3.8%	0.2%	5.3%	3.6%
NC(CSC1(c2ccc(Cl)cc2)c2ccccc2-c2ccccc21)C(=O)O (stereo not given)	i	-3.7%	-7.7%	7.94µM*	9.4%	-20.0%
CC1CCN(Cc2c(C(=O)N/N=C/c3cccc(Cl)c3)nnn2-c2nonc2N)CC1	i	-8.3%	-75.7%	-22.4%	.	?
SMILES	S2 tox	GLP-1R agonist	HepG2 viability	GLP-1R inv ag	ATXN2 expr inh	TGFb SMAD3 inh
Cc1ccc2nc(COc3cccc(NC(=O)COc4ccc(F)cc4)c3)cc(=O)n2c1	.	.	-9.3%	3.5%	.	-2.1%
Cc1cccc(Cl)c1NC(=O)N1CCCN(c2nc3ccc(Cl)cc3s2)CC1	?	-7.9%	-62.9%	?	.	14.1µM*
Cc1ccc(S(=O)(=O)N(Cc2ccccc2)c2ccccc2C(=O)Nc2ccccc2C(=O)NCc2ccco2)cc1	i	-5.4%	-0.5%	5.01µM*	13.5%	-13.5%
CC(C)N1CCN(Cc2ccc(-c3ccccc3)cc2)CC1CCO (stereo not given)	i	3.5%	-19.6%	?	-23.8%	-0.3%
c1ccc(C(Cc2nc(-c3ccccn3)no2)c2ccccc2)cc1	i	-7.6%	-10.0%	10µM*	23.9%	?
O=c1ccc2nc3ccccc3sc-2c1	25.1µM*	20.4%	25.1µM*	24.7%	?	20µM*
CC(C)CCNC(=O)c1onc(CSc2ccccc2)c1C(=O)NCCC(C)C	i	7.0%	-4.4%	3.98µM*	3.0%	3.5%
CCCCCc1cc[n+](CC(=O)c2ccccc2)cc1	.	.	-32.4%	.	.	0.5%
Oc1ccc(Br)cc1C1C=C(c2ccc3c(c2)OCO3)NC(c2ccc(F)c(Br)c2)N1 (stereo not given)	.	.	-95.9%	.	.	7.94µM*
CCN(CC)S(=O)(=O)c1ccc(NC(=O)c2c(C)oc3ncnc(N4CCOCC4)c23)cc1	.	.	-23.2%	5.8%	.	-26.1%
CC(=O)c1ccc(NC(=O)c2sc(-n3nc(C)c(Cc4ccccc4)c3C)nc2C)cc1	.	.	-4.0%	7.5%	.	0.0%
O=[N+]([O-])c1cc(C(F)(F)F)cc([N+](=O)[O-])c1NCCNC(=S)Nc1ccc(Cl)c(Cl)c1	.	-0.8%	11.2µM*	8.91µM*	?	11.2µM*
S=C=Nc1ccc(N=C=S)cc1	.	-4.5%	.	.	.	.
CC(OCc1ccccc1)C(NC(=O)OC(C)(C)C)C(=O)NC1COC2CC(n3cc(F)c(=O)[nH]c3=O)OC12 (stereo not given)	.	.	-10.1%	.	.	1.4%
Cc1oc(-c2cccc(Cl)c2)nc1CS(=O)(=O)CC(=O)NC(C)CCc1ccccc1 (stereo not given)	?	-0.6%	-34.4%	?	?	10µM*
